Assay results published in PubChem BioAssay AID1159580 (chemical genetic matrix, 2015).
“And” between values parts separate entries of the source, which are not always exact repeats. Equal entries are not always repeated. Hit rate of the full screen: of about 5,500 compounds, about 2,000 (36%) were called active. Another 18% or so got no clear call; they are omitted. No stated cut-off is given here; in the data, active means normalized growth mostly below about 0.91 (no sharp cut-off); inconclusive means no clear call, values can overlap the other calls; inactive means mostly above about 0.92. Some of the results follow.

Assay: chemical genetic growth profiling, strain panel (AID 1159580);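 further: tested at 20 µM; growth read once vehicle control cultures reached saturation at 30 °C; 1 = growth at the plate median or of vehicle wells; lower values mean less growth of the strain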
Conditions: S. cerevisiae deletion strains, growth OD

Measured: normalized growth

COC(=O)CCC(C)[C@H]1CCC2C3C(C[C@H](O)[C@@]21C)[C@@]1(C)CC[C@@H](O)C[C@H]1C[C@H]3O (some centres undefined)
inactive: locus YAL013W, strain DEP1, active compounds read low 1.03 | locus YAL021C, strain ccr4, active compounds read low 1.01 | locus YAL026C, strain drs2, active compounds read low 0.997 | locus YAL030W, strain snc1, active compounds read low 1.01 | locus YBL061C, strain skt5, active compounds read low 1.01 | locus YBR009C, strain hhf1, active compounds read low 1 | locus YBR021W, strain FUR4, active compounds read low 0.952 | locus YBR023C, strain chs3, active compounds read low 1 | locus YBR171W, strain sec66, active compounds read low 1.01 | locus YBR229C, strain ROT2, active compounds read low 1.03 | locus YBR279W, strain paf1, active compounds read low 1.01 | locus YCL011C, strain gbp2, active compounds read low 1.02 | locus YCL016C, strain dcc1, active compounds read low 1.02 | locus YCL029C, strain bik1, active compounds read low 1.04 | locus YCL061C, strain MRC1, active compounds read low 1.02 | locus YCL069W, strain vba3, active compounds read low 1 | locus YCR088W, strain abp1, active compounds read low 1.02 | locus YDL005C, strain med2, active compounds read low 0.999 | locus YDL035C, strain GPR1, active compounds read low 1.01 | locus YDL040C, strain nat1, active compounds read low 1.01 | locus YDL074C, strain BRE1, active compounds read low 0.983 | locus YDL101C, strain DUN1, active compounds read low 1.01 | locus YDL185W, strain tfp1, active compounds read low 1.02 | locus YDL192W, strain arf1, active compounds read low 1.02 | locus YDR001C, strain nth1, active compounds read low 1.01 | locus YDR069C, strain doa4, active compounds read low 1 | locus YDR101C, strain arx1, active compounds read low 1.01 | locus YDR137W, strain rgp1, active compounds read low 1.07 | locus YDR150W, strain NUM1, active compounds read low 1.02 | locus YDR159W, strain sac3, active compounds read low 0.994 | locus YDR162C, strain NBP2, active compounds read low 1.02 | locus YDR195W, strain ref2 1 | locus YDR297W, strain sur2, active compounds read low 1.01 | locus YDR318W, strain mcm21, active compounds read low 1.01 | locus YDR334W, strain swr1, active compounds read low 1.01 | locus YDR335W, strain msn5, active compounds read low 1.01 | locus YDR388W, active compounds read low 1.02 | locus YDR392W, strain spt3, active compounds read low 0.965 | locus YDR502C, strain sam2, active compounds read low 1.02 | locus YEL003W, strain gim4, active compounds read low 1.01 | locus YEL037C, strain rad23, active compounds read low 1.01 | locus YEL061C, strain CIN8 (second series), active compounds read low 1.01 | locus YEL061C, strain CIN8, active compounds read low 1 | locus YER015W, strain faa2, active compounds read low 1.02 | locus YER016W, strain bim1, active compounds read low 1.01 | locus YER110C, active compounds read low 1.02 | locus YER111C, strain swi4, active compounds read low 1.01 | locus YER155C, strain BEM2 (second series), active compounds read low 1.02 | locus YER155C, strain BEM2, active compounds read low 1.02 | locus YER167W, strain BCK2, active compounds read low 1 | locus YFR010W, strain ubp6, active compounds read low 0.996 | locus YGL078C, strain dbp3, active compounds read low 1.02 | locus YGL086W, strain mad1, active compounds read low 1.01 | locus YGL167C, strain pmr1, active compounds read low 1.01 | locus YGL173C, strain kem1, active compounds read low 1.01 | locus YGL227W, strain vid30, active compounds read low 1.02 | locus YGL240W, strain doc1, active compounds read low 1.04 | locus YGL248W, strain PDE1, active compounds read low 1.01 | locus YGL253W, strain hxk2, active compounds read low 0.96 | locus YGR078C, strain PAC10, active compounds read low 1 | locus YGR135W, strain pre9, active compounds read low 1 | locus YGR252W, strain gcn5, active compounds read low 0.909 | locus YHR013C, strain ard1, active compounds read low 1.02 | locus YHR027C, strain rpn1, active compounds read low 1 | locus YHR030C, strain SLT2, active compounds read low 1.02 and 1.01 | locus YHR079C, strain IRE1 (second series), active compounds read low 1.03 | locus YHR079C, strain IRE1, active compounds read low 0.984 | locus YHR094C, strain hxt1, active compounds read low 1.06 | locus YHR129C, strain ARP1, active compounds read low 1.01 | locus YHR142W, strain chs7, active compounds read low 0.976 | locus YHR200W, strain rpn10, active compounds read low 1 | locus YIL066C, strain RNR3, active compounds read low 1.01 | locus YIL073C, strain SPO22, active compounds read low 1.07 | locus YIL125W, strain kgd1, active compounds read low 1.03 | locus YIR030C, strain dcg1, active compounds read low 1.03 | locus YJL092W, strain hpr5, active compounds read low 1.01 | locus YJL095W, strain BCK1 (second series), active compounds read low 1.02 | locus YJL095W, strain BCK1, active compounds read low 0.976 and 0.998 | locus YJL115W, strain asf1, active compounds read low 1.01 | locus YJL129C, strain trk1, active compounds read low 1.03 | locus YJL134W, strain LCB3, active compounds read low 1.03 | locus YJL154C, strain vps35, active compounds read low 1.02 | locus YJL164C, strain tpk1, active compounds read low 1.01 | locus YJL166W, strain qcr8, active compounds read low 1.02 | locus YJL168C, strain set2, active compounds read low 1.03 | locus YJL187C, strain SWE1 (second series), active compounds read low 1.02 | locus YJL187C, strain SWE1, active compounds read low 1.01 | locus YJR043C, strain POL32, active compounds read low 0.999 | locus YJR066W, strain TOR1, active compounds read low 0.949
